SMILES strings stand for the structures. About 3,300 (1%) of roughly 320,000 compounds were called active. The entries come from a sample that favours actives as a whole. Unmarked numbers belong to inactive results.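 Rule for the calls: active = every valid replicate shows activation above 250% relative to neutral control wells; inactive = the rest, any valid replicate at or below 250%.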

The experiment can be described thus: yeast Mot1-301 growth rescue at high temperature, primary screen, SUMOylation pathway inhibitor project, S. cerevisiae, ATP luminescence, 38.5C (AID 2716).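 Note: OY570 slx delta 5 strain wells were the positive control but not used for scaling.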 Particulars: S. cerevisiae Mot1-301 growth rescue, at 18.8 µM, active compounds read high, percent above DMSO median, 100 means doubled.
`COc1cccc2sc3cc(NCC[C@@H]4CCCN4C)ccc3c(=O)c12`: the growth rescue is 4.78%.
Consider `COc1cc(Cl)c(C)cc1NC(=O)CSc1nnc(CN2CCCC2)o1`, for which the growth rescue is 50.1%.
In the case of `COC(=O)CCCC1=CC2=CC(=O)C(C)(OC(=O)c3cccs3)C(=O)C2=CN1CC1CC1` (stereo unspecified), the growth rescue is 414%.
As for `O=C(Nc1nn(Cc2ccccc2F)cc1Br)c1cccs1`, the growth rescue is 13%.
On to `Cc1ccc(N(C(=O)c2ccc(CN3CCOCC3)o2)C(C(=O)NCCC(C)C)c2cccs2)c(C)c1` (stereo unspecified), for which the growth rescue is -1.16%.
Consider `Cc1ccc2nc(-c3ccc(Br)cc3)cn2c1`, for which the growth rescue is -0.961%.
In the case of `O=C1CCCN2N=C(SCC(=O)Nc3ccc(Br)cc3)SC2=N1`, the growth rescue is -5.37%.
As for `COc1ccc(OC)c(NC(=O)CSc2nc(-c3ccccc3)cc(=O)[nH]2)c1`, the growth rescue is 371%.
The value for `Cc1cccc(N(C)C(=O)c2cc3c(=O)[nH]c4ccc(C)cc4c3s2)c1` was 675% (active); that for `CCOc1c(OC)cc(C2C(C#N)=C(N)Oc3n[nH]c(-c4ccncc4)c32)cc1OC` (stereo unspecified) was 365%.
As to `Cc1nc2sc(C(c3ccco3)N3CCC4(CC3)OCCO4)c(O)n2n1` (stereo unspecified), the growth rescue was -10%.
For `CCCc1c(C(=O)N/N=C(\C)CCc2ccc(OC)cc2)nnn1-c1nonc1N`, the growth rescue was 3.62%.
As to `CCN(C(=O)CSc1nc(N)cc(=O)[nH]1)C1CCS(=O)(=O)C1` (stereo unspecified), the growth rescue was 5.44%.
Take `COc1ccc(C(=O)OCC(=O)c2ccc(C)c(S(=O)(=O)N3CCOCC3)c2)cc1OC`: the growth rescue was 625% (active).
Turning to `COc1ccc(Cc2nnc(SCC(=O)Nc3ccc(C)c(Cl)c3)[nH]c2=O)cc1`, the growth rescue is 60.7%.
Regarding `CC(C)(C)c1ccc(C(=O)NNC(=O)Cc2ccccc2)cc1`, the growth rescue is 10.6%.
Take `COc1ccc(-c2ccc(CCC(=O)O)n2NC(=O)c2ccc(C(C)(C)C)cc2)cc1`: the growth rescue is -8.8%.
Turning to `O=C(CCNC(=O)c1ccc([N+](=O)[O-])cc1)Nc1ccccc1N1CCOCC1`, the growth rescue was -1.52%.
For `Cc1ccc(-c2cc(C(F)(F)F)n3ncc(C(=O)N4CCCCC4c4cccnc4)c3n2)cc1` (stereo unspecified), the growth rescue was -2.2%.
With `Cc1cccn2c(=O)c3cc(C(=O)NCC4CCCO4)c(=N)n(Cc4ccc(F)cc4)c3nc12` (stereo unspecified), the growth rescue is -5.43%.
Regarding `CCOc1ccc(CCNC(=O)COC(=O)CCS(=O)(=O)c2ccc(C)cc2)cc1OCC`, the growth rescue is -6.14%.
For the compound `Cc1ccc(Cn2c(SCC(=O)N/N=C/c3ccccc3OCC(=O)O)nc3ccccc32)cc1`, the growth rescue was 29.2%.
Regarding `COc1ccc(C(C[N+](=O)[O-])n2nc(C)cc2C)cc1` (stereo unspecified), the growth rescue is 383% (active).
The value for `COc1cc(OC)cc(C(=O)NCCCn2ccnc2)c1` was 0.871%; that for `COC(=O)Cc1ccc(OC(=O)C2CCN(S(=O)(=O)c3ccc(OC)c(OC)c3)CC2)cc1` was -14.9%.
Under `CCN(CC)c1ccc(C(=O)OCC(=O)c2ccco2)cc1` stands -12.1%; under `CCCN=C1NC(=O)C(CC(=O)NCCc2ccc(OC)c(OC)c2)S1` (stereo unspecified), 536% (active); under `Cc1ccc(S(=O)(=O)N(C)c2nc3ccccc3n3c(C(C)C)nnc23)cc1`, 138%.
The value for `CC1CCCCN1CCCNc1ccc(C(CC(N)=O)NC(=O)c2ccccc2)cc1[N+](=O)[O-]` (stereo unspecified) was -18.3%.
For `O=C1C2N=NN(CC(=O)N3N=C(c4cccc5ccccc45)CC3c3ccccc3)C2C(=O)N1c1ccccc1` (stereo unspecified), the growth rescue was -6.23%.
As to `CC1(C)S[C@@H]2[C@H](NC(=O)COc3ccccc3)C(=O)N2C1C(=O)OCc1ccccc1` (stereo partly specified), the growth rescue was 343% (active).
With `CCOCCCNCc1ccc(OCc2ccc(F)cc2)c(OC)c1`, the growth rescue is 445% (active).
Take `COC(=O)c1cc(S(=O)(=O)Nc2ccc(C)c(F)c2)c[nH]1`: the growth rescue was -5.05%.
Turning to `CC1Cc2ccccc2N1C(=O)CSc1nnc(-c2ccc(S(=O)(=O)N3CCCC3)cc2)n1C` (stereo unspecified), the growth rescue is -12%.
Under `O=C(CNC(=O)c1ccco1)NNC(=O)c1ccc(Br)cc1` stands 19.3%; under `COc1cccc(NC(=O)COc2cccnc2[N+](=O)[O-])c1`, 8.97%.
Turning to `CCc1cc(=O)oc2cc(C)cc(OCC(=O)N3CCC[C@@H]3C(=O)O)c12`, the growth rescue is 694% (active).
Take `CCc1c(C)nc(N2CCN(Cc3ccccc3)CC2)[nH]c1=O`: the growth rescue was 1390% (active).
Regarding `COc1ccc(N(CC(=O)Nc2cc(OC)ccc2OC)S(=O)(=O)c2c(C)noc2C)cc1`, the growth rescue is 0.112%.
Turning to `O=C(CSCc1cccs1)N1CCCC1`, the growth rescue was -5.87%.
`O=C(NCC(=O)N(c1ccccc1)C(C(=O)NCC1CCCO1)c1ccccc1)c1cccs1` (stereo unspecified): the growth rescue was 679% (active).
Regarding `Cc1cc(Nc2ccc(C(=O)N3CCCCC3)cc2)c2cccc(C)c2n1`, the growth rescue is 397%.
Turning to `CCCC(=O)N(CCN1CCOCC1)c1nc2ccc(OCC)cc2s1`, the growth rescue is 371% (active).
Turning to `CC(C)CCNC(=O)Cn1c(=O)oc2cc(S(=O)(=O)N3CC(C)CC(C)C3)ccc21` (stereo unspecified), the growth rescue is 608% (active).
For the compound `COc1cccc(C(CC(=O)NCCN2CCOCC2)NS(=O)(=O)c2ccc(C)cc2)c1OC` (stereo unspecified), the growth rescue is -1.44%.
Regarding `Cc1ccc(-n2c(SCC(=O)Nc3ccc4c(c3)OCO4)nnc2-c2ccoc2C)cc1`, the growth rescue was -1.21%.
Consider `CCOc1ccc(C(C(=O)NC2CCCC2)N(C(=O)c2snc(C(N)=O)c2N)C2CCCC2)cc1` (stereo unspecified), for which the growth rescue is 922% (active).
For the compound `Nc1nc(COC(=O)CCC(=O)c2ccc(Cl)cc2)nc(Nc2ccccc2)n1`, the growth rescue is 18.5%.
`COC(=O)CCSc1nccn1Cc1ccccc1`: the growth rescue is -6.82%.
Turning to `COc1ccc2c(CC(=O)NNC(=O)c3ccccc3F)coc2c1`, the growth rescue was 9.24%.
On to `CCN1CCN(c2sc(S(C)(=O)=O)nc2S(=O)(=O)c2ccc(Cl)cc2)CC1`, for which the growth rescue was 2.93%.
In the case of `CCOc1ccc2nc(N(CCN(C)C)C(=O)c3ccc4ccccc4c3)sc2c1`, the growth rescue was 74.9%.
Under `CC(C)CC(=O)Nc1nnc(S(=O)(=O)N(C)c2ccc(Cl)cc2)s1` stands -15.6%.
Consider `CCN(CC)C(=O)CSc1nnc(CNc2ccc(F)cc2)n1Cc1ccco1`, for which the growth rescue was 543% (active).
Turning to `Cc1ccc(S(=O)(=O)N(C)C)cc1NC(=O)COC(=O)C1COc2ccccc2O1` (stereo unspecified), the growth rescue was -1.18%.
On to `CCOc1ccc(Oc2nc(C)cc(OC)n2)nn1`, for which the growth rescue was -10.1%.
On to `COc1ccc(-c2cn(-c3ccc(C)cc3)c(=O)n2CC(=O)Nc2ccc(OC)c(OC)c2)cc1`, for which the growth rescue was 737% (active).
Take `C/C(=N\NC(=O)C1(C)CC1(Br)Br)c1ccc(C)cc1C` (stereo unspecified): the growth rescue was 8.98%.
The value for `Cc1c(NC(=O)c2c([N+](=O)[O-])cnn2C)c(=O)n(-c2ccccc2)n1C` was 0.562%; that for `CC1CN(C(=S)Nc2ccc(S(N)(=O)=O)cc2)CC(C)O1` (stereo unspecified) was -5.04%.
In the case of `CCc1cc(C(=O)Nc2nnc(C3CC3)s2)sc1C`, the growth rescue is -5.84%.
The value for `COc1ccc(N2C(=O)C(CC(=O)Nc3ccc(F)cc3)N(CCc3cccs3)C2=O)cc1` (stereo unspecified) was 700% (active); that for `COc1ccc(CNC(=O)COC(=O)c2ccc(C)c(S(=O)(=O)N3CCOCC3)c2)cc1OC` was -6.82%; that for `O=C(Cc1ccccc1Cl)N1CCOCC1` was 9.61%.
For the compound `CCc1ccccc1NC(=O)CN(C)S(=O)(=O)c1ccc2c(c1)c(=O)n(C)c(=O)n2C`, the growth rescue was 30%.
As to `COc1ccc(CCN2C(=O)N(c3ccc(OC)cc3)C(=O)C2CC(=O)Nc2ccc(OC)cc2)cc1` (stereo unspecified), the growth rescue is -12.2%.
For the compound `CCC(CC)c1nnc(NC(=O)C2CCN(C(=O)c3ccco3)CC2)s1`, the growth rescue was -12.8%.
On to `O=C(NCCc1ccco1)c1ccc(OCc2cn3ccccc3n2)cc1`, for which the growth rescue is -7.98%.
As to `Cc1cc(C)cc(OCC(=O)NC(C)c2ccccc2)c1` (stereo unspecified), the growth rescue was 14.1%.
`CCC(CC)C(=O)Nc1ccc(S(=O)(=O)Nc2nccs2)cc1`: the growth rescue was 441% (active).
For `CN(CCc1ccccc1)c1ccc([N+](=O)[O-])cn1`, the growth rescue is 9.85%.
For the compound `O=S(=O)(NCCc1ccc(F)cc1)c1cccc2cccnc12`, the growth rescue is -5.12%.
For the compound `N#Cc1ccc(S(=O)(=O)NCC(=O)OCC(=O)NCCc2ccccc2)cc1`, the growth rescue is 0.284%.
For `O=C(CCNC(=O)c1ccc(Br)cc1)NCCCc1ccccc1`, the growth rescue was 0.819%.
Under `N#CCCN1CCN(S(=O)(=O)c2ccc(S(=O)(=O)NC3CCCCC3)cc2)CC1` stands 111%; under `O=C(O)CC(CC(=O)N1CCOCC1)c1ccccc1` (stereo unspecified), -13.1%; under `CN(c1ccccc1)S(=O)(=O)c1ccc(C(=O)N2CCN(c3ccccc3Cl)CC2)cc1`, 19.5%.
Under `O=C(NCc1ccccc1Cl)NC(=O)c1csc([N+](=O)[O-])c1` stands -7.29%.
As for `CN1CCN(C(=O)c2ccc(-c3ccc(Br)cc3)o2)CC1`, the growth rescue was 14%.
For the compound `CCC(C(=O)NC1CCCCC1)N(C(=O)c1snc(C(N)=O)c1N)c1ccc(OC)cc1OC` (stereo unspecified), the growth rescue is -10.5%.
Take `CCCC1(C(=O)OCC)NC(c2ccc(N(C)C)cc2)C2C(=O)N(c3ccc4c(c3)OCCO4)C(=O)C21` (stereo unspecified): the growth rescue is -0.477%.
On to `O=S(=O)(c1ccc(SCc2ccc(Br)cc2)nc1)N1CCOCC1`, for which the growth rescue was 0.526%.
For the compound `COc1ccccc1NS(=O)(=O)c1ccc(C)c(C(=O)NNC(=O)c2csc(N3CCOCC3)n2)c1`, the growth rescue is 6.56%.
As to `Cc1cc(C(F)(F)F)n2ncc(-c3ccccc3)c2n1`, the growth rescue was 4.42%.
Under `Cc1ccc(C)c(S(=O)(=O)N2CCN(c3ncnc4sccc34)CC2)c1` stands -2.33%; under `COc1cccc2cc(C(=O)NCc3ccc(C)cc3)c(=N)oc12`, -7.41%; under `CC1CCN(S(=O)(=O)c2ccc3ncn(CC(=O)N(C)C4CCCCC4)c(=O)c3c2)CC1`, -3.24%.
As for `CCn1c(SCC(=O)Nc2ccc(S(=O)(=O)Nc3onc(C)c3C)cc2)nnc1-c1ccccc1`, the growth rescue is 8.66%.
Under `NC(=O)C1CCN(C(=O)COc2ccc3c4c(c(=O)oc3c2)CCC4)CC1` stands 296% (active); under `O=C(Nc1ccncc1)c1c(F)cccc1F`, -9.16%.
The value for `O=C(NCC1CCCO1)c1cc2c(s1)CCCC2` (stereo unspecified) was -9.49%.

For the origin of these results see PubChem BioAssay AID2716 (Broad Institute, 2010).
